# Among all 16,000 compounds or so, about 5,700 (36%) were called active. Another 24% or so got no clear call; they are omitted. Some of the results follow. Unmarked numbers belong to inactive results. The call rests on the fitted dose curve; in most records, active means well fitted curve in the direction sought with a large enough effect; inconclusive means small, poorly fitted or top-dose-only effect, or effect the other way; inactive means no such curve, though single readings can be large or run the other way.
# Biological target: Cytochrome P450 1A2 (Homo sapiens) (UniProt P05177)
# Assay: Cytochrome panel assay with activity outcomes
# Conditions: recombinant CYP, pro-luciferin dealkylation, luminescence, p450-cyp1a2; series mostly up to 57.1 µM
# On the % scale 0 is the no-effect control and ±100 the full control effect.
# Chain of Cytochrome P450 1A2 (Homo sapiens) (P05177 whole entry, looked up): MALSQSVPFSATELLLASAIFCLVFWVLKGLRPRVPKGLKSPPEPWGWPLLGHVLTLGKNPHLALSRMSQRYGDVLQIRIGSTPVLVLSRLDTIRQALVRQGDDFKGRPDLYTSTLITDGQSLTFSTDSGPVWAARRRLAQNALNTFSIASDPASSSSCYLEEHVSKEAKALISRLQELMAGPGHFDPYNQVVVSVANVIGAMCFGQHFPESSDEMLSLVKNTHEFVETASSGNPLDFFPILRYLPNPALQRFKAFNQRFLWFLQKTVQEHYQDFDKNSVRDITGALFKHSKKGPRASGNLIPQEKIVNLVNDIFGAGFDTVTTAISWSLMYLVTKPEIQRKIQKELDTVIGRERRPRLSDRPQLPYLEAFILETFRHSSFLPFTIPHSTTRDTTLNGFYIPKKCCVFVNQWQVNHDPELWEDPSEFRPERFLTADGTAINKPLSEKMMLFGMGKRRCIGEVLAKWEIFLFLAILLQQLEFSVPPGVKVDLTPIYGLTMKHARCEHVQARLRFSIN
SMILES,AC50,"activity, negative = inhibition"
CC(NC(=O)Cc1ccc(F)cc1)c1ccccc1 (stereo not given),inactive,–
CC(C)NC(=O)N1CC2(CCN(S(=O)(=O)c3ccccc3)CC2)C1,inactive,–
CC(C)N(CC(=O)O)CC(=O)O,–,-20.9% [at 11.4 µM]
C=CCOc1ccc2cccc(/C=N/NC(=O)c3cc4cc([N+](=O)[O-])ccc4s3)c2c1,2.24 µM (active),–
COc1ccc(C(=O)Nc2ccc(F)cc2F)cc1OC,14.1 µM (active),–
c1csc(CNc2ncncc2-c2ccc3c(c2)OCO3)c1,0.2 µM (active),–
N[C@H](C(=O)O)c1ccc(C(=O)O)c(O)c1,inactive,–
CN(C)c1ncc2nc(-c3ccc(F)cc3)c(=O)n(C[C@H]3CCCO3)c2n1,2.51 µM (active),–
COCCn1c(=O)c(-c2cccs2)nc2cnc(Oc3ccccc3)nc21,2 µM (active),–
CN(Cc1ccco1)c1ncnc2ccc(-c3cccnc3)cc12,0.316 µM (active),–
CC(C)C(=O)Cc1ccc2ccccc2n1,3.16 µM (active),–
Cc1cc(C)cc(C(=O)N(NC(=O)Nc2ccc(Cl)cc2)C(C)(C)C)c1,inactive,–
COC(=O)c1[nH]c2cc(OC)ccc2c1NC(=O)c1ccc2c(c1)OCO2,2.51 µM (active),–
Nc1nc(SCc2ccccc2Cl)cc(C(=O)O)n1,–,6.21% [at 2.29 µM]
O=C(NCc1cccc(C(F)(F)F)c1)c1cc(Cl)cc(Cl)c1,12.6 µM (active),–
CC(=O)c1nnn(-c2nc(N)nc(N(c3ccccc3)c3ccccc3)n2)c1C,22.4 µM (active),–
O=C(c1ccc2c(=O)n(CC3CCCO3)c(=S)[nH]c2c1)N1CCN(c2ccccc2)CC1 (stereo not given),inactive,–
CC(=O)OC[C@@H]1O[C@H](C/C=N\O[C@@H]2O[C@H](COC(C)=O)[C@@H](OC(C)=O)[C@H](OC(C)=O)[C@H]2OC(C)=O)C=C[C@@H]1OC(C)=O,–,-3.65% [at 11.4 µM]
COC(=O)/C=C\CCc1coc(/C=C\CNC(=O)OC)n1,–,2.69% [at 11.4 µM]
Cc1ccc(C2CC(=O)c3cnc(N4CCc5ccccc5C4)nc3C2)cc1 (stereo not given),inactive,–
c1ccc(-c2ccc(N3CCCC4(CCNCC4)C3)cc2)cc1,10 µM (active),–
CC(C)CC(=O)Nc1ccc2c(c1)oc1ccccc12,0.794 µM (active),–
CC(C)c1cccc2cc3c(nc12)-c1cccc(=O)n1C3,0.501 µM (active),–
O=C(CNC(=O)c1ccccn1)N/N=C/c1ccccc1,4.47 µM (active),–
CC(=O)N1CCC[C@@]2(CCN(Cc3ccccc3)C2)C1,inactive,–
